Laboratory results: PubChem BioAssay (EPA / NIEHS)
The source made the active and inactive calls. The calls were made as follows: active = hit-call score of the fitted dose curve at least 0.9, where 1 is the maximum; inactive = score below 0.9.

How the values were obtained:
[1] = CEETOX_H295R_PROG: CeeTox H295R High-throughput Steroidogenesis Assay for Progesterone (PROG) (AID 2283442); details: actives raise or lower the signal;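 as to AC50: human H295R adrenal cells primed with 10 µM forskolin before dosing; progesterone secreted into medium by H295R cells measured by HPLC-MS/MS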
Summary of the method: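 Steps: seed H295R cells and let them adhere overnight; prime 48 h with 10 uM forskolin; dose with compound in DMSO at 0.1% final for 48 h; extract medium steroids with MTBE; measure progesterone by LC-MS/MS. MTT viability was run in the same wells.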

[2] = read-out: Tumor necrosis factor receptor superfamily member 6 (Homo sapiens) (UniProt P25445); assay: LTEA_HepaRG_FAS: Life Technologies and Expression Analysis (LTEA) Assay for Fas cell surface death receptor (FAS) using HepaRG (AID 2283447); details: mRNA level, 48 h; actives raise or lower the signal
Summary of the method: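 Differentiated HepaRG cells in serum-free induction medium were exposed 48 h to 8 half-log concentrations up to 100 uM in 0.5% DMSO, in duplicate. FAS mRNA was measured by qRT-PCR normalised to ACTB, GAPDH and POLR2A; bidirectional fit versus DMSO.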

[3] = read-out: Fatty acid synthase (Homo sapiens) (UniProt P49327); assay: LTEA_HepaRG_FASN: Life Technologies and Expression Analysis (LTEA) Assay for Fatty Acid Synthase (FASN) using HepaRG (AID 2283448); details: mRNA level, 48 h; actives raise or lower the signal;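 as to AC50: differentiated human HepaRG liver cells in serum-free induction medium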
Summary of the method: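 Cells were plated, cultured 48 h, switched to serum-free induction medium, then dosed in duplicate (max 100 uM, half-log dilutions, 0.5% DMSO) for 48 h. RNA was then isolated and FASN quantified by qRT-PCR.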

[4] = read-out: Cyclin D2 (CCND2), CCND2 (gene 894); assay: LTEA_HepaRG_CCND2: Life Technologies and Expression Analysis (LTEA) Assay for Cyclin D2 (CCND2) using HepaRG (AID 2283449); details: mRNA level, 48 h; actives raise or lower the signal;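 also: CCND2 transcript measured by TaqMan qRT-PCR and normalised to three housekeeping genes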
Summary of the method: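 HepaRG, 48 h dosing, 8-pt half-log curve from 100 uM, 0.5% DMSO; duplicate wells. Readout: CCND2 transcript by microfluidic qRT-PCR, housekeeping-normalised; bidirectional fit vs DMSO baseline.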

[5] = read-out: Cyclin Dependent Kinase Inhibitor 1A (CDKN1A), CDKN1A (gene 1026); assay: LTEA_HepaRG_CDKN1A: Life Technologies and Expression Analysis (LTEA) Assay for Cyclin Dependent Kinase Inhibitor 1A (CDKN1A) using HepaRG (AID 2283450); details: mRNA level, 48 h; actives raise or lower the signal
Summary of the method: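 Read-out is CDKN1A mRNA by TaqMan qRT-PCR, normalized to three housekeeping genes and fitted in both directions against the DMSO baseline. Human HepaRG cells were treated 48 h with test chemicals up to 100 uM in half-log steps, 0.5% DMSO.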

[6] = read-out: Cyclin D1 (CCND1), CCND1 (gene 595); assay: LTEA_HepaRG_CCND1: Life Technologies and Expression Analysis (LTEA) Assay for Cyclin D1 (CCND1) using HepaRG (AID 2283451); details: mRNA level, 48 h; actives raise or lower the signal;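 as to AC50: differentiated human HepaRG liver cells in serum-free induction medium; TaqMan qRT-PCR transcript level normalised to ACTB GAPDH and POLR2A housekeeping genes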
Summary of the method: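 HepaRG plated 48 h, medium switched to serum-free induction medium, chemicals added in duplicate (top 100 uM, half-log steps, 0.5% DMSO) for 48 h, cells lysed, RNA measured by TaqMan qRT-PCR.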

[7] = read-out: catalase (CAT), CAT (gene 847); assay: LTEA_HepaRG_CAT: Life Technologies and Expression Analysis (LTEA) Assay for catalase (CAT) using HepaRG (AID 2283452); details: mRNA level, 48 h; actives raise or lower the signal;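 as to AC50: TaqMan qRT-PCR signal normalized to ACTB GAPDH and POLR2A housekeeping genes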
Summary of the method: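 HepaRG cells in serum-free induction medium, 0.5% DMSO vehicle, exposed 48 h in duplicate over 8 half-log concentrations from 100 uM. CAT mRNA measured by qRT-PCR, normalized to ACTB, GAPDH, POLR2A; bidirectional fit versus DMSO.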

[8] = read-out: flavin-containing dimethylaniline monooxygenases 3 (FMO3), FMO3 (gene 2328); assay: LTEA_HepaRG_FMO3: Life Technologies and Expression Analysis (LTEA) Assay for flavin-containing dimethylaniline monooxygenases 3 (FMO3) using HepaRG (AID 2283453); details: mRNA level, 48 h; actives raise or lower the signal;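 as to AC50: differentiated human HepaRG liver cells in serum-free induction medium; FMO3 transcript by TaqMan qRT-PCR normalized to ACTB GAPDH and POLR2A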
Summary of the method: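 FMO3 transcript quantified by TaqMan qRT-PCR against three housekeeping genes after 48 h chemical exposure of HepaRG cells. Eight-point half-log series, top 100 uM, 0.5% DMSO vehicle; phenobarbital 1mM induction control; up- or down-regulation fitted.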

[9] = CEETOX_H295R_ESTRADIOL: CeeTox H295R High-throughput Steroidogenesis Assay for Estradiol (AID 2283440); details: actives raise or lower the signal;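 also: estradiol secreted into medium quantified by LC-MS/MS after dansyl derivatisation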
Summary of the method: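 Estradiol secreted into the medium was measured by tandem mass spectrometry after liquid-liquid extraction and dansylation. Human H295R cells had been forskolin-primed (10 uM, 48 h) before a 48 h chemical exposure with 0.1% DMSO.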

[10] = CEETOX_H295R_ESTRONE: CeeTox H295R High-throughput Steroidogenesis Assay for Estrone (AID 2283441); details: actives raise or lower the signal;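 as to AC50: human adrenal H295R cells prestimulated with forskolin for two days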
Summary of the method: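 Estrone secreted into medium quantified by LC-MS/MS after dansyl chloride derivatization, following 48 h chemical exposure (0.1% DMSO final) of forskolin-prestimulated (10 uM, 48 h) H295R cells; gain or loss fitted against DMSO; MTT viability in same wells.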

Measured: AC50

Fatty acid synthase (Homo sapiens), sequence (P49327 whole entry, looked up): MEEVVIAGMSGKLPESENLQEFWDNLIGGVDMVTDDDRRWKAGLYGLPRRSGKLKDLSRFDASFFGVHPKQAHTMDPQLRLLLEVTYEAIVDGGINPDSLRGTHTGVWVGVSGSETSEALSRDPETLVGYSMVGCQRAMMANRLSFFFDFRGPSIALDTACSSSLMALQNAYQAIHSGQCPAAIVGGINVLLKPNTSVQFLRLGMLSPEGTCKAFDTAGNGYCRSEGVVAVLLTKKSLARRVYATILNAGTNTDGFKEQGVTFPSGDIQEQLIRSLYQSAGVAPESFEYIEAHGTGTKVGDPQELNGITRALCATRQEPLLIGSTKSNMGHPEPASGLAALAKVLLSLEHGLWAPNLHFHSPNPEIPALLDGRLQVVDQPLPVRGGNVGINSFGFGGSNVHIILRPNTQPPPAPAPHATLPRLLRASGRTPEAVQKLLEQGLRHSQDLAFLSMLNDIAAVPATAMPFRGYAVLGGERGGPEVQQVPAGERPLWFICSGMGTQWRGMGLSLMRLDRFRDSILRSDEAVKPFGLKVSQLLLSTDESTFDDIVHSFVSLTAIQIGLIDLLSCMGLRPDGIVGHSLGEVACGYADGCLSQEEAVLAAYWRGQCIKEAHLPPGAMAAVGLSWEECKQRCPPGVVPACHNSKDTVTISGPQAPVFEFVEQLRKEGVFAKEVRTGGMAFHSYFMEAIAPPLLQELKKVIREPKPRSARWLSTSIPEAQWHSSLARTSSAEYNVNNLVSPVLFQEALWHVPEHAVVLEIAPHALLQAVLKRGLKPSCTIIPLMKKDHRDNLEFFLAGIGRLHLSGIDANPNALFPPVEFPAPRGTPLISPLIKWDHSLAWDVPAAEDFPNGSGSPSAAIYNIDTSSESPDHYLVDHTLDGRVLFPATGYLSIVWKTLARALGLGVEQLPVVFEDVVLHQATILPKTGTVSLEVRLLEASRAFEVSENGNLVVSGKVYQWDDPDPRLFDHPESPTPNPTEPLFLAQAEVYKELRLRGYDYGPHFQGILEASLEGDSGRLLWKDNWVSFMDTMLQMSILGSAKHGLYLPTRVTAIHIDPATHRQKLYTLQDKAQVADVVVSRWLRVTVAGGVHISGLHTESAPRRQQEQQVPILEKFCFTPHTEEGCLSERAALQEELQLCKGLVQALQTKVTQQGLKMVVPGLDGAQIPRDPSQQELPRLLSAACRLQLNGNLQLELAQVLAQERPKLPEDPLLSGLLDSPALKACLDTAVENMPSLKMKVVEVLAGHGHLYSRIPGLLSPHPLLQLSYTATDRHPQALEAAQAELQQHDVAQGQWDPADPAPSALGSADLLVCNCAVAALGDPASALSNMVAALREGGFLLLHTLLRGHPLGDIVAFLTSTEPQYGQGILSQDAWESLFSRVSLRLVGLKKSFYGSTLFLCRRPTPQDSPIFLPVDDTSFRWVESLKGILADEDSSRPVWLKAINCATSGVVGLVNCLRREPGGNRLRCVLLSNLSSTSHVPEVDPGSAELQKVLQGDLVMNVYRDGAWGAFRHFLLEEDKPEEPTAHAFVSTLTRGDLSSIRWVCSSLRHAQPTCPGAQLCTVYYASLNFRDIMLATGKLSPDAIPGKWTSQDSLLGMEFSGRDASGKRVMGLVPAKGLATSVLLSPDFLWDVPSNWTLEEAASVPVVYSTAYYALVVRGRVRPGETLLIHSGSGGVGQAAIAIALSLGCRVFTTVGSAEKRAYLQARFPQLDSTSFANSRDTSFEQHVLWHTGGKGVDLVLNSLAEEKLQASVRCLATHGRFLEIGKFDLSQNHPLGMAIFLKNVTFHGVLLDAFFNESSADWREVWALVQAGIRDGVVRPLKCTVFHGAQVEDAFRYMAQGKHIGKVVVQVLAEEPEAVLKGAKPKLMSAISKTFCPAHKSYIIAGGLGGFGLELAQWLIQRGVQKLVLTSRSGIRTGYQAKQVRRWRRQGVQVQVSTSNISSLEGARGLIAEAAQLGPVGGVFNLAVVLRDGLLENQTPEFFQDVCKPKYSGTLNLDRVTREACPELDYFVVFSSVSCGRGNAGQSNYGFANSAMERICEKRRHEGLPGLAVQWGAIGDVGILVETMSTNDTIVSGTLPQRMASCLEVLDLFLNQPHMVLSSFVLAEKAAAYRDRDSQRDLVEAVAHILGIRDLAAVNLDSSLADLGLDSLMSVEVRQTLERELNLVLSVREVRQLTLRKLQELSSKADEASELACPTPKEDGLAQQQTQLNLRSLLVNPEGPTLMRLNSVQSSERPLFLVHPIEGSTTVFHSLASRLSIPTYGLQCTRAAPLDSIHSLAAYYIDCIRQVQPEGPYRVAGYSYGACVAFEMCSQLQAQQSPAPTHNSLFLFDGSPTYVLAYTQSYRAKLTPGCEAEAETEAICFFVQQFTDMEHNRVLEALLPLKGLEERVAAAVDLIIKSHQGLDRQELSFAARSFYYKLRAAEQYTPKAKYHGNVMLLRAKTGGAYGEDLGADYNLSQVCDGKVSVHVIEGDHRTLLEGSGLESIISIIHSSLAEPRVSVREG

Oc1ccc2ccc3cccc4ccc1c2c34
not listed: [8] | [9] | [10]
inactive: all other assays above

Cc1ccc(N)c(N)c1
not listed: [9] | [10]
inactive: all other assays above

COP(=S)(OC)SCN1C(=O)c2ccccc2C1=O
not listed: [9] | [10]
inactive: all other assays above

O=[N+]([O-])c1ccc(Oc2ccc(Cl)cc2Cl)cc1
active: [3] 50 µM
not listed: [8] | [9] | [10]
inactive: all other assays above

Cc1cc(N=Nc2ccccc2C)ccc1N
inactive: [4]
active: [1] 2.5 µM | [2] 3.37 µM | [3] 2.9 µM | [5] 3.36 µM | [6] 39.2 µM | [7] 3.32 µM | [8] 4.86 µM

CCOc1cccc(C2(N3CCN(c4ccccc4)CC3)CCC(C)CC2)c1 (stereo not given)
active: [1] 35.5 µM
not listed: [8] | [9] | [10]
inactive: all other assays above

[As]#[In]
not listed: [8] | [9] | [10]
inactive: all other assays above

O=P(OCCCl)(OCCCl)OCCCl
not listed: [8] | [9] | [10]
inactive: all other assays above

Nc1ccc(Cc2ccc(N)cc2)cc1
active: [1] 3.84 µM
not listed: [4] | [9] | [10]
inactive: all other assays above

CC(C)N(Cc1ccccc1)C(=O)C(C)(C)C
not listed: [9] | [10]
inactive: all other assays above

CC(C)(O)c1cnn2c(-c3ccc(F)c(-c4c(F)cccc4C#N)c3)cnc2n1
active: [1] 0.251 µM
not listed: [9] | [10]
inactive: all other assays above

CCC(C)c1ccc(O)cc1 (stereo not given)
not listed: [8] | [9] | [10]
inactive: all other assays above

CNC(=O)Oc1cccc2c1OC(C)(C)C2
active: [10] 0.494 µM
not listed: [8]
inactive: all other assays above

CC(C)(C)C(O)(CCc1ccc(Cl)cc1)Cn1cncn1 (stereo not given)
active: [1] 0.121 µM | [3] 3.08 µM | [5] 88.7 µM
inactive: [2] | [4] | [6] | [7]

Cc1cccc(N)c1N
active: [1] 15.4 µM | [3] 33.4 µM | [6] 50 µM | [7] 50 µM | [8] 61.7 µM
inactive: [2] | [5]

CCCCCCCCCCCCCN1CC(C)OC(C)C1 (stereo not given)
active: [1] 8.46 µM
inactive: all other assays above

Cc1ccc(N=C=O)cc1N=C=O
active: [3] 15.9 µM | [5] 72.2 µM | [7] 19.7 µM | [8] 31.2 µM
inactive: [1] | [2] | [4] | [6]

CCCCCOC(=O)c1ccccc1C(=O)OCCCCC
not listed: [8]
inactive: all other assays above

Nc1ccc(Oc2ccc(N)cc2)cc1
inactive: [2] | [3] | [5] | [6] | [7]
active: [1] 9.14 µM

C[C@]12C=CC3=C4CCC(=O)C=C4CC[C@H]3[C@@H]1CC[C@@H]2O
active: [1] 0.0975 µM | [3] 61 µM | [7] 50 µM | [8] 20.3 µM
inactive: [2] | [4] | [5] | [6]

O=C(Oc1ccc(Br)cc1)N1CCN2CCC1CC2
inactive: [2] | [4] | [5] | [6] | [7]
active: [1] 1.3 µM | [3] 75.9 µM

Cn1cc(-c2ccccc2)c(=O)c(-c2cccc(C(F)(F)F)c2)c1
active: [3] 9.92 µM | [5] 63.8 µM
not listed: [9] | [10]
inactive: all other assays above

Nc1ccc(Cl)cc1N
inactive: [4] | [6]
active: [1] 1.89 µM | [2] 13.3 µM | [3] 37.9 µM | [5] 11.4 µM | [7] 18.7 µM | [8] 23.1 µM

c1ccc(NNc2ccccc2)cc1
not listed: [8] | [9] | [10]
inactive: all other assays above

O=C(Nc1ccccc1)c1ccccc1I
active: [1] 7.28 µM | [3] 13.2 µM | [6] 22 µM
not listed: [8]
inactive: all other assays above

Nc1ccc(N=Nc2ccccc2)cc1
active: [1] 75.6 µM | [2] 13 µM | [3] 21.6 µM | [5] 11.2 µM | [6] 28.8 µM | [7] 14.9 µM
inactive: [9] | [10]

N#CC(Br)(Br)C(N)=O
active: [1] 50 µM
not listed: [8] | [9] | [10]
inactive: all other assays above

C1=Cc2cccc3cccc1c23
not listed: [1] | [9] | [10]
inactive: all other assays above

c1ccc2c(c1)-c1cccc3cccc-2c13
inactive: [4] | [5] | [6] | [7]
active: [1] 4.8 µM | [3] 69.1 µM

OCCOCCO
inactive: [2] | [3] | [4] | [5] | [6] | [7]

CN(C)c1ccc(C(=O)c2ccc(N(C)C)cc2)cc1
inactive: [2] | [3] | [4] | [5] | [6] | [7]

CC(C)(C)OOC(C)(C)CCC(C)(C)OOC(C)(C)C
not listed: [1] | [9] | [10]
inactive: all other assays above

O=[N+]([O-])C(Br)(CO)CO
not listed: [1] | [9] | [10]
inactive: all other assays above

CC(C)COC(=O)c1ccccc1C(=O)OCC(C)C
not listed: [1] | [9] | [10]
inactive: all other assays above

Brc1ccc(Oc2ccccc2)cc1
not listed: [1] | [9] | [10]
inactive: all other assays above

CN(C)c1ccccc1
inactive: [2] | [3] | [4] | [5] | [6] | [7]

CCOC(=O)[C@]1(c2ccccc2)Oc2ccccc2[C@@H]1N
active: [3] 41.6 µM | [5] 78.3 µM | [6] 77.5 µM | [7] 88.2 µM | [8] 78.6 µM
inactive: [1] | [4]

CCC12COCN1COC2
inactive: [2] | [3] | [4] | [5] | [6] | [7]

c1ccc(C2CO2)cc1 (stereo not given)
inactive: [2] | [3] | [4] | [5] | [6] | [7]

C=CCc1ccc2c(c1)OCO2
not listed: [1] | [9] | [10]
inactive: all other assays above

CCCSC(=O)N(CCC)CCC
inactive: [2] | [3] | [4] | [5] | [6] | [7]

CCCCOC(=O)c1ccccc1C(=O)OCc1ccccc1
inactive: [2] | [3] | [4] | [5] | [6] | [7]

CCCCCCCCOC(=O)c1ccc(C(=O)OCCCCCCCC)c(C(=O)OCCCCCCCC)c1
inactive: [2] | [3] | [4] | [5] | [6] | [7]

Cc1ccc([N+](=O)[O-])cc1
not listed: [1] | [9] | [10]
inactive: all other assays above

[Cl-].[Cl-].[Hg+2]
not listed: [1] | [9] | [10]
inactive: all other assays above

Clc1ccc(C(c2ccc(Cl)cc2)C(Cl)(Cl)Cl)cc1
inactive: [2] | [4] | [5] | [6] | [7]
active: [3] 66.6 µM

CS(=O)(=O)NC(=O)c1cc(Oc2ccc(C(F)(F)F)cc2Cl)ccc1[N+](=O)[O-]
inactive: [2] | [3] | [4] | [5] | [6] | [7]

CO[C@@H]1[C@H](OC(=O)NC(=O)CCl)CC[C@]2(CO2)[C@H]1[C@@]1(C)O[C@@H]1CC=C(C)C
not listed: [1] | [9] | [10]
inactive: all other assays above

COC(=O)c1ccccc1N
inactive: [2] | [3] | [4] | [5] | [6] | [7]

CCN(CC)CCO
inactive: [2] | [3] | [4] | [5] | [6] | [7]

c1ccc(N=Nc2ccccc2)cc1
inactive: [2] | [3] | [4] | [5] | [6] | [7]

C[N+](C)(C)CC1CO1 (stereo not given)
not listed: [1] | [9] | [10]
inactive: all other assays above

O=C(O)C1C2CCC(O2)C1C(=O)O (stereo not given)
inactive: [2] | [4] | [7]
active: [3] 84.3 µM | [5] 35.8 µM | [6] 32.3 µM

COc1cc(C=O)cc2c1[C@H](COC(N)=O)[C@]1(OC(C)=O)ON2C[C@H]2[C@@H]1N2C(C)=O
inactive: [3] | [5]
active: [2] 88.1 µM | [4] 29.6 µM | [6] 50 µM | [7] 0.412 µM
